Compound activity from PubChem.
MEP2 TOR yeast = modulators of TOR pathway MEP2-GFP in S. cerevisiae; S. cerevisiae MEP2-GFP strain, flow cytometry GFP, 3 h; 100% = DMSO control level; GFP response vs DMSO, % at 10 µM; actives 0.51% (n = 330,000); AID 2016;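 active = GFP response versus DMSO above a set limit, roughly screen mean plus 3 SD, cut at about 180% in these data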;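 note: median GFP fluorescence of the barcode-gated MEP2-GFP cells per well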
RPL19A-GFP yeast = yeast TOR pathway RPL19A-GFP modulation | actives 0.3% (n = 330,000) | percent response vs DMSO, % at 10 µM | S. cerevisiae RPL19A-GFP strain, flow cytometry, 3 h; hits give low values;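 active = percent response vs DMSO below 50%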;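 note: median channel GFP fluorescence of the barcoded RPL19A-GFP strain; lower means less RPL19A-GFP as with rapamycin TOR inhibition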
AGP1-GFP MLPCN = yeast TOR pathway AGP1-GFP modulation; GFP response vs DMSO, % at 10 µM; S. cerevisiae AGP1-GFP multiplex flow cytometry, 3 h; GFP as percent of DMSO wells; actives 0.02% (n = 320,000);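 active = GFP response relative to DMSO above a set limit, near screen average plus 3 SD, cut at about 150% in these data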;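 note: median GFP channel fluorescence of the gated AGP1 strain per well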
CIT2-GFP yeast = yeast TOR pathway CIT2-GFP modulation; actives 0.065% (n = 320,000); S. cerevisiae CIT2-GFP strain, flow cytometry, 3 h; 100 means same as DMSO wells; GFP response vs DMSO, % at 10 µM;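 active = GFP response relative to DMSO above a set limit, near the screen mean plus 3 SD, cut at about 150% in these data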;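 note: ratio of well median GFP fluorescence to mean of DMSO wells on the plate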
LAP4 TOR yeast = modulators of TOR pathway LAP4-GFP in S. cerevisiae | S. cerevisiae LAP4-GFP multiplex, flow cytometry GFP, 3 h; median GFP as percent of DMSO wells | GFP response vs DMSO, % at 10 µM | actives 0.34% (n = 320,000) | AID 2023;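 active = GFP response vs DMSO above a set limit, about the screen mean plus 3 SD, cut at about 150% in these data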
DSG3 Ab inh = inhibitors of pemphigus antibody binding to human desmoglein-3; binding (percent of control), % at 10 µM; actives 0.48% (n = 310,000); DSG3-coupled beads, scFv-anti-DSG3-GFP binding, flow cytometry; hits give low values; P32926; AID 588358;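 active = binding more than 3 SD below its plate's average and above zero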;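 note: hits lower antibody fragment binding to DSG3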
Target sequence (P32926 whole entry, looked up, the tested form may be a part): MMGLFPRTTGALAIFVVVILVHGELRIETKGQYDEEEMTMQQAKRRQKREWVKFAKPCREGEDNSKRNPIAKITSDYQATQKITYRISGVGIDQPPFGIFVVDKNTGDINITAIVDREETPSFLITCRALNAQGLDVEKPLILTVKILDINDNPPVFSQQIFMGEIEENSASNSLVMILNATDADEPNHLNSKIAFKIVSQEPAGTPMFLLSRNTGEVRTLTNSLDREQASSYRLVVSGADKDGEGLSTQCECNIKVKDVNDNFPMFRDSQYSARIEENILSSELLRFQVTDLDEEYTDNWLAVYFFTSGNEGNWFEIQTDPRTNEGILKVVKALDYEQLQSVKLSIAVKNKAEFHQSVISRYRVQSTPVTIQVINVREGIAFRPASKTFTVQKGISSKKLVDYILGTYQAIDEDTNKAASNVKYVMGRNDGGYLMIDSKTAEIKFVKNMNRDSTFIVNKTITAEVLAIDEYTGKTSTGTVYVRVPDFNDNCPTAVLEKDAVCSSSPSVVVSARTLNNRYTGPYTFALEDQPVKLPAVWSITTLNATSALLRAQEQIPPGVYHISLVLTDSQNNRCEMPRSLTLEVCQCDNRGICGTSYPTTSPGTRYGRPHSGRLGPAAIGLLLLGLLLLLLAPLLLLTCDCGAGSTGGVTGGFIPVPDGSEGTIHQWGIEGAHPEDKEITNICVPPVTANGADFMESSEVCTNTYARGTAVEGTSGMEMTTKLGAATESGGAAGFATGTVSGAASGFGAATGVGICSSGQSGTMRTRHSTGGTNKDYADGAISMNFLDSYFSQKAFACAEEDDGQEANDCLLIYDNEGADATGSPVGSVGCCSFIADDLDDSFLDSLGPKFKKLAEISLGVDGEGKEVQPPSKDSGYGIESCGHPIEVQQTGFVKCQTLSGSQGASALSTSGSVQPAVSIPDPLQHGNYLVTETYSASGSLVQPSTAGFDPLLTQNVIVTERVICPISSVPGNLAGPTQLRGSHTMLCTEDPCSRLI
LAP4 cherry2 = second confirmation of modulators of TOR reporter LAP4-GFP in yeast. shares compounds with LAP4 TOR yeast. S. cerevisiae LAP4-GFP strain, flow cytometry GFP, 3 h. actives 20% (n = 590). GFP response vs DMSO, % at 10 µM. AID 2621;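 active = GFP signal as percent of the solvent control above about 150%, meaning raised reporter expression, limit read from the data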
MEP2 cherry2 = yeast MEP2-GFP modulation, second cherry pick | shares compounds with LAP4 TOR yeast | S. cerevisiae MEP2-GFP strain, flow cytometry GFP, 3 h | GFP response vs DMSO, % at 10 µM | actives 10% (n = 590) | AID 2622;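 active = GFP signal above 150% of the solvent control wells, that is a rise of more than half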;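 note: median channel GFP fluorescence of all gated yeast cells per well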
RPL19A GFP CP2 = yeast RPL19A-GFP TOR reporter modulation, second cherry pick. AID 2623. shares compounds with LAP4 TOR yeast. S. cerevisiae RPL19A-GFP strain, flow cytometry GFP, 3 h; hits give low values; 100% means same as DMSO wells. GFP response vs DMSO, % at 10 µM. actives 3% (n = 590);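 active = under 65% GFP response relative to DMSO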;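 note: median GFP channel fluorescence per well over the all cells gate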
CIT2-GFP pick2 = yeast CIT2-GFP TOR reporter modulation, second cherry pick | shares compounds with LAP4 TOR yeast | S. cerevisiae CIT2-GFP strain, flow cytometry GFP, 3 h; DMSO control wells read 100% | GFP response vs DMSO, % at 10 µM | actives 8% (n = 590) | AID 2624;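 active = GFP response vs DMSO above about 150%, limit read from the data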;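 note: median green fluorescence per well over all gated yeast cells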
AGP1 GFP CP2 = second confirmation of modulators of TOR reporter AGP1-GFP in yeast; shares compounds with LAP4 TOR yeast; S. cerevisiae AGP1-GFP strain, flow cytometry GFP, 3 h; percent response vs DMSO, % at 10 µM; AID 2643; 590 tested, under 10 active;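 active = over 150 percent of DMSO response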;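 note: median GFP channel fluorescence over all cells without mother daughter split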
s288c autofluor = counter-screen for compound autofluorescence in yeast s288c cells; shares compounds with LAP4 TOR yeast; 610 tested, under 10 active; S. cerevisiae s288c, 520 nm autofluorescence, flow cytometry, 3 h; hits give high values; zero means same as solvent-only cells; fluorescence change (kMESF span) at 33 µM; AID 2757;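 active = fluorescence span over the dose series, or activity score, above about 33, limit read from the data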
Large screens that a line does not name were inactive (follow-up assays come after a bar, where shown). Only some compounds are listed: those with a hit (about 1.2% of all), similar ones and a draw of the others.

O=C(Cc1cccc(NC(=O)C2CCN(C(=O)C3CCCC3)CC2)c1)Nc1cccc(C(=O)N2CCOCC2)c1	none (no result: MEP2 TOR yeast, RPL19A-GFP yeast, AGP1-GFP MLPCN, CIT2-GFP yeast, LAP4 TOR yeast)
O=C(Nc1ccc2c(c1)OCCO2)c1ccc(Cl)c([N+](=O)[O-])c1	LAP4 TOR yeast 158 | LAP4 cherry2 inactive | MEP2 cherry2 inactive | RPL19A GFP CP2 inactive | CIT2-GFP pick2 inactive | AGP1 GFP CP2 inactive
COc1ccccc1C1CCN(Cc2cccc3ccccc23)CC1	none
N#C/C(=C\N1CCOCC1)c1ccccc1	none
COC(=O)C1=C(CCc2ccccc2)NC(=O)NC1c1ccc(Cl)cc1 (configuration not stated)	none
O=c1c(Cl)c(Nc2cccc(Cl)c2)cnn1-c1nc2ccccc2s1	none (no result: DSG3 Ab inh)
CCn1c(=O)c(C(=O)Nc2nc3ccccc3[nH]2)c(O)c2ccccc21	LAP4 TOR yeast 176 | s288c autofluor inactive
O=Nc1c(-c2cccc([N+](=O)[O-])c2)nc2ncccn12	none (no result: DSG3 Ab inh) | LAP4 cherry2 inactive | MEP2 cherry2 inactive | RPL19A GFP CP2 inactive | CIT2-GFP pick2 inactive | AGP1 GFP CP2 inactive
CC(OC(=O)c1ccco1)C(=O)Nc1nc(-c2ccccc2)cs1 (configuration not stated)	LAP4 TOR yeast 177 | LAP4 cherry2 inactive | MEP2 cherry2 inactive | RPL19A GFP CP2 inactive | CIT2-GFP pick2 inactive | AGP1 GFP CP2 inactive | s288c autofluor inactive
COc1ccc(CCNC(=O)CSc2nnc3ccc(-c4ccccn4)nn23)cc1	none
C#CCOCCOCCOCCNc1nc(N2CCN(C(=O)CCCCCCCCCCNC(=O)[C@@H](CCSC)n3cc(CCO)nn3)CC2)nc(N2CCN(C(=O)CCCCCCCCCCNC(=O)[C@H](CCCN=C(N)N)n3cc(C[C@@H](C)CC)nn3)CC2)n1	LAP4 TOR yeast 152.2 | LAP4 cherry2 inactive | MEP2 cherry2 inactive | RPL19A GFP CP2 inactive | CIT2-GFP pick2 inactive | AGP1 GFP CP2 inactive
Cc1ccc(C(=O)O)cc1N=Cc1cc(Br)cc(Br)c1O	LAP4 TOR yeast 180 | LAP4 cherry2 166 | MEP2 cherry2 166 | RPL19A GFP CP2 inactive | CIT2-GFP pick2 inactive | AGP1 GFP CP2 inactive | s288c autofluor inactive
COC(CNC(=O)c1ccc2c3c(onc13)-c1ccccc1C2=O)OC	LAP4 TOR yeast 229.9 | s288c autofluor inactive
CCc1ccc2c(c1)/C(=N/N(C)C(=S)NC)C(=O)N2	none
COc1ccc(-c2nc(CN3CCN(Cc4cccc(Cl)c4)CC3)c(C)o2)cc1	none
O=C(CSC1=NS(=O)(=O)c2cc(F)ccc2N1)NCCc1ccccc1	none
CCn1c(=O)c(C(C)=O)c(O)c2ccccc21	LAP4 TOR yeast 174 | s288c autofluor inactive
CNC(CC(=O)c1ccc([N+](=O)[O-])cc1)C(Cl)(Cl)Cl (configuration not stated)	LAP4 TOR yeast 195 | LAP4 cherry2 180 | MEP2 cherry2 188 | RPL19A GFP CP2 inactive | CIT2-GFP pick2 inactive | AGP1 GFP CP2 inactive | s288c autofluor inactive
C#CCOCCOCCOCCNc1nc(N2CCN(C(=O)CCCCCCCCCCNC(=O)[C@@H](CCC(=O)O)n3cc(CCCCCN)nn3)CC2)nc(N2CCN(C(=O)CCCCCCCCCCNC(=O)[C@H](CCCCN)n3cc(C[C@@H](C)CC)nn3)CC2)n1	LAP4 TOR yeast 198.4 | LAP4 cherry2 inactive | MEP2 cherry2 176.4 | RPL19A GFP CP2 inactive | CIT2-GFP pick2 inactive | AGP1 GFP CP2 inactive | s288c autofluor inactive
